Compound activity deposited in PubChem by National Center for Advancing Translational Sciences (NCATS).
Rows were chosen to be rich in hits. Some 5.7% of all compounds tested hit in one or more screens of this group.
ATXN2 expr inh = ATXN2 expression inhibition. HEK-293 ATXN2-luciferase reporter, luminescence, 24 h. Potency, µM (titrated, usually from 57 µM), for the others: at the highest dose activity change, negative = inhibition, usual class: inhibitors. 0.72% of 360,000 active; note: potency is the fitted concentration of half-maximal effect; % is set by controls: 0 for no effect and ±100 for the full control effect; nearly all actives have a fitted effect of over 55% in size
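ATXN2-luciferase reporter cells (luciferase flanked by upstream and downstream ATXN2 gene portions) were treated 24 h at 37 °C with compounds at up to 57 uM. SteadyGlo luminescence gave expression; GF-AFC fluorescence gave viability.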
S2 tox = cell viability loss in ATXN counter-screen. Potency, µM (titrated, usually from 56.7 µM), actives largely listed as cytotoxic. AID 651635. 0.49% of 400,000 active. S2 cells (HEK-293 line with an ATXN2-luciferase reporter) viability, CellTiter-Fluor protease fluorescence, 24 h; note: potency is the fitted concentration of half-maximal effect; nearly all actives have a fitted effect of over 40% in size
TGFb inhibitor = TGF-b pathway inhibition; HepG2 CAGA-GFP TGF-b/SMAD3 reporter, GFP fluorescence, 18 h; TGF-beta stimulated, 500 pg/mL final; Potency, µM (series often up to 46.1 µM), inactives show at the highest dose activity, negative = inhibition, actives largely listed as inhibitors; 1.2% of 410,000 active; AID 588855; note: potency is the fitted concentration of half-maximal effect; % is set by controls: 0 for no effect and ±100 for the full control effect; nearly all actives have a fitted effect of over 65% in size
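Per well, imaged GFP fluorescence of HEPG2 CAGA-GFP cells gives the signal; cells get compound, then TGF-beta (500 pg/mL final), 18 h at 37 degrees C; %Activity versus -TGF-beta and +DMSO controls.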
HepG2 tox = kills HepG2 cells in TGF-b inhibitor counter-screen; HepG2 CAGA-GFP viability, ATP luminescence, 18 h; Potency, µM (series often up to 46.1 µM), inactives show at the top dose activity change, negative = cytotoxicity, most hits filed as cytotoxic; 0.76% of 410,000 active; AID 588856; note: potency is the fitted concentration of half-maximal effect
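HepG2 CAGA-GFP cells (1000/well, DMEM with 1% FBS) received compound, then TGF-beta at 500 pg/mL final, and were incubated 18 hours at 37 degrees C. Viability was read by CellTiter-Glo luminescence. Media-only wells were set as complete cell-killing and DMSO as no toxicity.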
IL-1B inflam inh = inflammasome signaling inhibition, IL-1 beta readout; activity change, % at 57.5 µM; AID 743279; THP-1 LPS/ATP IL-1B secretion, AlphaLISA, 16 h; active compounds read low; 4.7% of 360,000 active; in the data active = activity change below about -50%; inconclusive = mostly about -30% to -49%; note: % is set by controls: 0 for no effect and ±100 for the full control effect
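Secreted IL-1B measured by AlphaLISA bead assay after 16 h compound exposure of THP-1 cells; compounds (final up to 57.5 uM) added 1 h before LPS (250 ng/mL) and ATP (1.25 mM) stimulation; lower signal means less secretion.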
The depositor's hits bear a star; i = inactive; ? = inconclusive; . = no result given. Unless noted, calls come from the whole dose curve; as a rule, active = well fitted curve in the direction sought with a large enough effect; inconclusive = small, poorly fitted or top-dose-only effect, or another doubt; inactive = no such curve, though single readings can be large; an effect the other way counts as inactive or inconclusive.

SMILES	ATXN2 expr inh	S2 tox	TGFb inhibitor	HepG2 tox	IL-1B inflam inh
COc1ccc(NC(=O)c2cccc(N3C(=O)NC4CC3(C)Oc3ccccc34)c2)cc1 (centres undefined)	10%	?	8%	-10%	-15
CCOC(=O)CS(=O)(=O)c1nc(-c2ccccc2)cc(C(F)(F)F)n1	-32%	i	?	-90%	-125*
CCOC(=O)c1c(-c2ccccc2)oc2ccc(NS(=O)(=O)c3ccc(OC)cc3)cc12	.	.	13µM*	-27%	.
Cc1ccc(Cl)cc1N1CCN(C(=O)CCS(=O)(=O)c2ccc3c(c2)oc(=O)n3C)CC1	-2%	i	-21%	-4%	.
C/C(=N\NC(=O)c1cc(-c2cccc(OC(C)C)c2)nc2ccccc12)c1cccnc1	-20%	i	1%	-29%	-3
Cc1[nH]nc2ncc(C(=O)c3cc(F)ccc3O)cc12	2%	i	19%	20%	0
OCC(Cc1ccccc1)Nc1c2ccccc2nc2ccccc12 (centres undefined)	-23%	i	?	-6%	-52*
Nc1ccc(/C=C/c2ccnc3ccccc23)cc1[N+](=O)[O-]	.	.	17%	-25%	.
CCOc1ccc(NC(=O)c2cnn3c2NC(c2cccc(OC)c2)=CC3c2ccccc2)cc1 (centres undefined)	-13%	?	1%	0%	.
CN1CCN(c2ccc(NC(=O)c3ccc(-c4ccc(Cl)cc4)o3)cc2)CC1	?	.	?	16µM*	-99*
NNC(=O)c1ccc(C(=O)N(c2ccccc2)c2ccccc2)cc1	.	.	-3%	-40%	.
C/C=C1\COC(C(=O)NC)(C(F)(F)F)C=C1C=C1CCCCC1 (centres undefined)	.	.	16µM*	-59%	.
CCC1Oc2ccc(C)cc2N(CC(=O)N(Cc2cccnc2)Cc2ccc(C)o2)C1=O (centres undefined)	-16%	i	-13%	-31%	?
COc1ccccc1NC(=O)c1cc2cc3ccc(OC)c(Cl)c3nc2s1	.	.	-5%	-4%	.
CC(=O)Nc1ccc(S(=O)(=O)NCc2cccn2Cc2cccc(C)c2)cc1	-18%	i	?	-37%	.
Nc1c(C(=O)Nc2ccccc2)sc2nc3c(c(-c4ccco4)c12)CCCC3	2%	?	2%	-20%	-51*
Cc1cccc(OCc2nc(CC(=O)Nc3ccc(Cl)cc3)cs2)c1	-10%	i	-26%	-20%	.
O=C(Nc1ccc(F)cc1F)C(Cc1ccccc1)N1Cc2ccccc2C1=O (centres undefined)	.	.	-14%	-14%	.
CC(C)[C@H]1c2ccc(F)cc2CC[C@@]1(CCN(C)CCCc1nc2ccccc2[nH]1)OC(=O)C1CC1	.	.	11µM*	-109%	.
COc1ccc(OCC(=O)Nc2cccc(-c3nc4ccccc4[nH]3)c2)cc1	-7%	i	-17%	-38%	?
O=S(=O)(c1ccc(Cl)cc1)c1nc(-c2ccccc2F)oc1NCCCN1CCOCC1	-13%	i	1%	-41%	-74*
Cc1ccc2nc3[nH]c(=O)[nH]c(=O)c3c(N)c2c1	17%	i	4%	-1%	-6
CCOC(=O)c1cccc(NC(=O)CN2C(=O)C3C4C=CC(C4)C3C2=O)c1 (centres undefined)	-1%	i	-1%	-18%	-95*
O=C(NCCc1ccccc1)[C@@H]1CC=C[C@@H]2CCN(C3CC3)C(=O)[C@@H]21	.	.	-1%	13%	.
CCCCC(=O)/C=C/n1c(=S)oc2ccccc21	?	?	5µM*	-58%	-101*
SMILES	ATXN2 expr inh	S2 tox	TGFb inhibitor	HepG2 tox	IL-1B inflam inh
CCCCN(CC)S(=O)(=O)c1ccc(C(=O)N(CCCN(C)C)c2nc3cc(C)cc(C)c3s2)cc1	?	?	?	-178%	-178*
CC1(COc2ccc3c(c2)ncn3-c2ccc3cccc(N4CCC(N)CC4)c3n2)COC1	12µM*	.	.	.	.
CC1=CC2=NC(=O)/C(=C\c3cccn3CCOc3cccc(C)c3)C(=N)N2O1	-11%	?	10%	0%	-56*
COc1cc(NS(=O)(=O)c2ccc3[nH]c4c(c3c2)CCCC4)cc(OC)c1OC	?	?	?	-45%	.
Cc1ccc(CN(C(=O)COc2ccc(C(C)(C)C)cc2)C2CCS(=O)(=O)C2)o1 (centres undefined)	.	.	.	-15%	.
CN(C)c1ccc2ccc3cccc4ccc1c2c34	.	.	50%	-27%	.
COC(=O)C1N[C@@H]([C@@H](NC(=O)COc2ccccc2)C(=O)NCc2ccsc2)SC1(C)C (some centres undefined)	-5%	i	-11%	-4%	8
